Out of some 48,000 compounds screened, about 13,000 (27%) showed an effect of 50% or more. The list shows a part of the results.
These compounds were tested on Wolbachia pipientis (assay: Anti-Wolbachia Cell-Based Screen). Settings: 5 µM.
Assay type: functional
Set-up: scale not given: in the data most compounds retested in dose-response had high values

SMILES | Percent Effect [%]
CN(C)CC1(O)CCN(C(=O)Cc2ccc3ccccc3c2)C1 (stereo not drawn) | 131.3
Cc1cc(CN2CC[C@H]3C(=O)N(c4cccnc4)CCO[C@H]3C2)no1 | -10.41
CC(C)NC(=O)CNC(=O)c1csc(Cc2ccccc2F)n1 | 109.5
CC(CNS(N)(=O)=O)Oc1ccc(Cl)cc1 (stereo not drawn) | -13.16
COCCCNC(=O)CN(C)Cc1ccc(F)cc1Cl | -11.13
FC(F)(F)C1CCc2nnc(CNCc3ccsc3)n2C1 (stereo not drawn) | 11.3
Fc1cccc(-n2nc(C3CC3)nc2CCn2cnnn2)c1 | -8.194
O=C(NCCC1CN(Cc2c[nH]cn2)CCO1)c1ccccc1O (stereo not drawn) | -1.985
COCC1c2c(cnn2CC2CC2)CCN1Cc1nccs1.O=C(O)C(F)(F)F.O=C(O)C(F)(F)F (stereo not drawn) | -17.24
CCc1nc(NC2CCN(CC(=O)NC3CC3)CC2)c2cnn(C)c2n1 | 85.47
c1coc(-c2nc3c(c(N4CCCN5CCC[C@H]5C4)n2)CCNCC3)c1 | -2.635
COCCN1CCN(C(=O)C[C@@H]2C[C@@H](C(C)C)[C@H](CO)C=C2C)CC1 | -1.318
CC(C)N1CCC(C(=O)N2CCC(c3ccc(F)cc3)C2)CC1 (stereo not drawn) | 11.91
O=C(NCc1nc(C2CC2)no1)N1CCOC(c2ccccc2)C1 (stereo not drawn) | -16.91
CCC(=O)N1CCC(c2nc(N3CCCC3)ncc2S(C)(=O)=O)CC1 | 99.88
Fc1ccc(Oc2ccc(CNCC3CNc4ccnn4C3)cn2)cc1 (stereo not drawn) | 99.62
Cc1ccc(CCNc2nccc(-c3cc(C(=O)O)ccn3)n2)o1 | -34.17
CC1(C)CNC(=O)c2nc(CCCN3CCCC3)[nH]c2C1 | -5.112
CCc1noc(C)c1C(=O)N1C[C@H](NS(C)(=O)=O)[C@@H](C2CC2)C1 | 7.684
COCCn1cc(NCc2c[nH]nc2C(C)(C)C)cn1 | 0.5813
Cc1n[nH]c2ncc(CNC3CCN(Cc4ccccn4)CC3)cc12.Cl | 0.2679
O=C(Cc1ccc2c(c1)OCCO2)NC1CCCC1 | -1.576
COc1ccccc1C(=O)Nc1c(F)c(C(=O)N2CCCC2)nn1C | 113.5
CNC(=O)c1noc(CN2CC[C@](C)(O)[C@H](C)C2)n1 | 23.29
Cc1cccc(CNCC2COC3(CCCCC3)O2)c1C (stereo not drawn) | 5.002
CC(C)OC(=O)c1ccc(Cl)c(NC(=O)NCCN2CCOCC2)c1 | -2.134

SMILES | Percent Effect [%]
COc1c(CNC2(c3noc(C)n3)CCC2)c(C)nn1C.Cl | -0.07917
CC(C)c1cc(N[C@@H](CO)C(N)=O)n2nccc2n1 | 27.01
CNC(=O)C(NC(=O)c1nccn2ccnc12)c1ccc(F)c(F)c1 (stereo not drawn) | 7.625
CCOC(C)c1noc(CN2CCN(CC3CCCC3)CC2)n1 (stereo not drawn) | -4.058
CN(CC1CCN(CCO)CC1)CC(O)c1ccc(F)cc1F (stereo not drawn) | 7.101
Cc1ccccc1CC(=O)N(C)C1CCCC1 | -4.156
COc1cc(CN(C)C(=O)Cc2c(C)nn(C)c2C)ccc1OC(F)F | -29.22
Cc1cc(CN2CCN(C(=O)CCc3cccc(F)c3F)CC2)on1 | -11.44
CC(C)N(Cc1nc2c(cnn2C)c(=O)[nH]1)c1ccccc1 | -5.677
Cc1cc(C(=O)N2CCC(c3nccn3Cc3ccncc3)CC2)no1 | -16.29
O=C(NC[C@H]1CCCC[C@H]1O)c1cccc2[nH]c(-c3cccs3)nc12 | 118.3
CS(=O)(=O)CCN1CCC(=Cc2ccccc2)CC1 | 3.303
O=C(N1CCCC1)N1CC[C@H]2OCC[C@@]2(COc2ncccc2F)C1.O=C(O)C(F)(F)F | -10.69
Cc1cn(-c2ccccc2)nc1NS(=O)(=O)c1cccc(C(=O)O)c1 | 12.37
O=C(CCn1cccn1)N1CC[C@@H](c2ccc3ccccc3c2)[C@H](O)C1 | 28.28
CC(C)(C)CN1CC(COc2ccccc2)Oc2ccncc2S1(=O)=O (stereo not drawn) | 80.37
CCSc1ccc(NC(=O)NC(C)c2c(C)noc2C)cn1 (stereo not drawn) | -11.22
O=C(c1ccco1)N1CCC2(CCCN(c3ncc(F)cn3)C2)C1 (stereo not drawn) | 95.74
O=C(c1ccc2c(c1)OCO2)N1CCCSCC1CN1CCCC1 (stereo not drawn) | 1.32
Cc1cc(C)n(C2CCCN(C(=O)c3cnc4onc(C)c4c3)C2)n1 (stereo not drawn) | 3.729
O=C(O)C(F)(F)F.O=C(O)C(F)(F)F.O=c1ccc2c(n1Cc1cccnc1)CCN(CC1CCOC1)CC2 (stereo not drawn) | -12.29
Cn1cc(CN2CCCC(CCc3ccc(F)cc3)C2)cn1 (stereo not drawn) | 5.496
CNS(=O)(=O)Cc1cccc(CNc2ccc(C#N)cn2)c1 | 5.411
CN1C(=O)CC(N(C)Cc2nc3ccccc3c(=O)[nH]2)C1=O (stereo not drawn) | -8.963
CC(C)c1ccc(S(=O)(=O)NC2CCN(CC(F)(F)F)C2)cc1 (stereo not drawn) | 12.82
Cc1nc(S(=O)(=O)CCn2cccn2)n(CC2CCCO2)c1C (stereo not drawn) | -14.31

SMILES | Percent Effect [%]
O=C(COc1ccc2c(c1)CCCC2=O)NCc1ccco1 | 5.581
Cc1nc(-c2cc(F)c3c(c2)CC(CN)O3)c[nH]1 (stereo not drawn) | 4.344
O=C(Cc1cn2ccccc2n1)N1CCCC(n2cccn2)C1 (stereo not drawn) | 62.83
CCn1cc(-c2cc(C(F)(F)F)n(CCCN)n2)cn1 | 69.39
CCCc1cc(NC(=O)c2cc(N3CCNC3=O)c(F)cc2F)n[nH]1 | -4.311
CCc1ccc(C(=O)N2CCCC2c2c(C)nn(C)c2OC)o1 (stereo not drawn) | 54.64
Cc1noc(C)c1CN(C)C(=O)c1ccc(NC2CC2)nc1 | -0.4037
CN1CCN(C2CCN(CCOc3ccccc3)CC2)C1=O | 94.15
CN(C)S(=O)(=O)N1CC[C@]2(O)CCN(c3ncccn3)C[C@@H]2C1 | 8.402
CCn1c(CC2CCN(C(=O)c3cc(C(C)C)n[nH]3)CC2)n[nH]c1=O | -9.861
Cc1nccn1-c1ccc(NC(=O)C2CCCN2Cc2c[nH]cn2)cc1 (stereo not drawn) | 1.287
COc1ccc2[nH]cc(C(=O)N3C[C@@H](O)[C@H](N4CCCC4)C3)c2c1 | 103.4
O=C(Nc1ccc(F)cc1)N1C[C@H]2C[C@H](C(=O)N3CCOCC3)[C@@H](C1)O2 | 1.969
CC1(c2ncc(CN3CCN(c4ncccn4)CC3)cn2)CCCCO1 (stereo not drawn) | 136.6
CC(C)Sc1ccc(C(C)NC(=O)CNS(C)(=O)=O)cc1 (stereo not drawn) | -8.082
Cc1ncc(C(=O)N2CCCC(Cc3nccs3)C2)cn1 (stereo not drawn) | 96.26
COc1ccnc(N2CCCN(Cc3ncc(C(C)C)o3)CC2)n1 | -1.774
CSc1ncccc1C(=O)N(C)C(C)Cc1ccccn1 (stereo not drawn) | 1.339
Cc1ncsc1-c1nnc(C2CCN(Cc3cccc(Cl)c3)CC2)o1 | 113.8
Cc1nn(C)c(C)c1NC(=O)CCn1ncc2c(C)cccc21 | -5.64
CC(C)N1CCc2c(C(=O)N3CCOCC3)nn(C)c2C1.O=C(O)C(F)(F)F | 113.7
Cc1ccnc(C2CN(Cc3cnn(-c4ccccc4C(=O)O)c3)C2)n1 | 148.5
CCSCCNc1nc(-c2ccccn2)nc2c1c(C)nn2C | -9.72
COc1ccc(CN2CCCCCC2c2cccs2)c(OC)c1 (stereo not drawn) | 95.82
CCCC(C#N)NC(=O)COC1CCCCC1 (stereo not drawn) | -4.378
CNC(=O)C(C)(C)N(C)C(=O)c1cc(COc2ccccc2OC)[nH]n1 | -2.904

SMILES | Percent Effect [%]
O=C(CC1CC1)N1CCn2cc(Cn3cncn3)nc2C1 | 0.5446
CC(C)N1[C@H](Cn2cncn2)C[C@@H]2CN(Cc3ccsc3)CC[C@@H]21.O=C(O)C(F)(F)F | 4.812
Cl.Cl.c1cnc(NCc2cncc3c2CCN(Cc2ccsc2)C3)nc1 | 10.62
Cc1nc(C2CCCN2Cc2nnc(C3CC3)o2)no1 (stereo not drawn) | 5.301
Cn1cc(N2C(=O)CC[C@@H]3[C@H]2CCN3CC2CCOCC2)cn1.O=C(O)C(F)(F)F | 100.5
Cc1n[nH]c(C2CN(C(=O)c3ccc(Cl)o3)CCO2)n1 (stereo not drawn) | -21.06
CC(C)n1ncc2c1NC(=O)CSC2C(C)(C)C (stereo not drawn) | 1.885
Cc1cc(NC(=O)C(C)N2CCCN(c3nccs3)CC2)on1 (stereo not drawn) | -9.765
CC(=O)N1CCC(N2CCOC[C@H]2c2nc(-c3ccncc3)c[nH]2)CC1 | -16.93
Cc1cnc(N2CCCC(O)C2)nc1-c1ccnn1C (stereo not drawn) | -3.995
CCCc1ncc(CN(CCOC)Cc2cccs2)cn1 | -13.63
CN(CCCC#N)C1CCCN(Cc2noc(C3CC3)n2)C1 (stereo not drawn) | -8.895
COc1cc(C2(C(=O)NC3CCN(CC4CC4)CC3)CC2)ccc1C | 28.82
C1CCN(Cc2nnn3c2CN(CC2CC2)CCC3)C1 | 3.513
CC(C)c1nccn1C1CCCN(C(=O)c2ccsc2)C1 (stereo not drawn) | -9.917
COc1cccc(-c2n[nH]cc2CNCC2CCS(=O)(=O)C2)c1 (stereo not drawn) | 9.215
Cc1nc2ccccc2nc1CN1CCCC(Cn2cncn2)C1 (stereo not drawn) | -7.654
Cc1oncc1C(=O)N1CCC2(CC1)CC(c1ccccc1)C(=O)N2C (stereo not drawn) | -5.401
CN(C)C(=O)c1cccc(CN2CCOC(Cn3cccn3)C2)c1 (stereo not drawn) | 104.7
Cn1cc(NC(=O)c2ccccn2)cc(Br)c1=O | 3.766
CCOC(=O)C(C)NC(=O)CCc1ccc(F)cc1 (stereo not drawn) | 2.833
CN(C)c1ncc(-c2ccc(NC(=O)[C@@H]3CCCCN3)cc2)cn1 | 109.4
CCc1nc(NCCCOC)c2c(n1)c(C)nn2C | 12.69
CS(=O)(=O)NCC1CCN(C(=O)Oc2ccccc2)CC1 | -10.63
O=C(C1CC1)N1CC[C@@H]2[C@H](CC1)N(Cc1cccnc1)CCS2(=O)=O.O=C(O)C(F)(F)F.O=C(O)C(F)(F)F | 101.3

Reference: ChEMBL document CHEMBL3988442, “University of Dundee, Small-Polar-MMV Screening Library” (2021)
